Test results reported in PubChem BioAssay.
Several values for one entry are separate records, joined by “and”; a condition that tells them apart may be missing. Equal values may be shown once. Inconclusive results are not listed. Activity calls are given as the source filed them.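 Rule for the calls, unless noted: active = normalized viability below 100% at a tested concentration; inactive = the rest.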

Legend:
[1] = Wnt pathway potentiators raising nuclear beta-catenin – imaging, WNT3A-conditioned medium, mouse C2C12, NPC library, primary screen (AID 1117326; in the data active = nuclear beta-catenin stimulation mostly above about 4.2%, no sharp cut-off; inactive = mostly below about 10%); conditions: stronger effect = higher value
[2] = stimulators of insulin release from INS-1E, primary screen, cell-based, 5 mM glucose, NPC library (AID 1117329;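 active = compound raises insulin release from rat beta cells at 5 mM glucose, no numeric limit stated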); conditions: rat INS-1E insulin secretion, at 10 µM, stronger effect = higher value
[3] = growth inhibition of GSK3B-pretreated HCT116 cells – cell-based, CellTiter-Glo, 0.2 to 20 µM (AID 1117336;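 active = compounds lowering colon cancer cell viability after pretreatment blocking the GSK3B kinase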); conditions: HCT116 viability after GSK3B inhibitor, at 20 µM, stronger effect = higher value
[4] = inhibition of endothelial tube formation, primary screen, imaging, VEGF stimulated, CD31 staining, tube area, NPC library (AID 1117340;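 active = compound that reduces growth-factor-driven endothelial tube area in a mixed cell culture, no cutoff stated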); conditions: VEGF-stimulated ADSC/ECFC co-culture, at 10 µM, stronger effect = higher value
[5] = GLP1 release stimulators, primary, NCI-H716, NPC library (AID 1117341;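 active = compound raises GLP1 secretion from the human gut endocrine cells, with no numeric limit stated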); conditions: NCI-H716 cells, at 10 µM, stronger effect = higher value
[6] = HCT116 colon cancer cell growth inhibition, primary screen, CellTiter-Glo luminescence, NPC library (AID 1117342;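 active = compounds that lower survival of HCT116 colon cancer cells in the luminescence readout, no numeric limit stated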); conditions: at 20 µM (top of the series)
[7] = reduced SW480 viability measured with CellTiter-Glo, NPC library, primary (AID 1117343;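 active = compounds that lower viability of the colon cancer cells in the luminescence readout, with no numeric limit stated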); conditions: CellTiter-Glo luminescence; at 20 µM (top of the series) unless noted
[8] = NPC library primary testing for decreased DLD-1 cell viability via CellTiter-Glo (AID 1117346;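 active = compounds that lower survival of DLD-1 colon cancer cells in the luminescence readout, no cutoff given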); conditions: DLD-1 viability, CellTiter-Glo luminescence; at 20 µM (top of the series)
[9] = system: Aerobactin synthetase IucA (Klebsiella pneumoniae); assay: inhibition of K. pneumoniae IucA enzyme – biochemical, Tocris library, absorbance (AID 1345561; call rule not given here;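 note: 100% = enzyme without compound and 0% = no enzyme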); conditions: purified IucA enzyme assay, absorbance (OD) read-out; stronger effect = lower value;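 tested at 8 µM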
[10] = viability loss in pontine glioma line – cell-based, SU-DIPG-XVII, MIPE5.0, CellTiter-Glo, qHTS, dose response (AID 1347060; cut-off not given, nearly all actives have AC50 up to about 26 µM;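 for AC50: cells exposed to compound for 48 hours before viability readout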); conditions: CellTiter-Glo ATP luminescence
[11] = growth inhibition of DIPG cells – cell-based, MIPE5.0 library, qHTS (AID 1347068; cut-off not given, nearly all actives have IC50 up to about 30 µM;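 for IC50: cells exposed to compound for 48 hours before viability readout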); conditions: SU-DIPG-XXV viability
[12] = viability loss with induced miR-34 in A549 – imaging, A549 dox-inducible miR-34, nuclei and caspase counts, primary screen (AID 1347080;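 active = compounds whose cell count with miR-34 switched on is under 0.7 times the count with it off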); conditions: A549 miR-34 inducible, Hoechst nuclei count, 48 h
[13] = galactose survival enhancers in mitochondrial complex I cybrids – cell-based, galactose medium, ATP luminescence, primary screen (AID 1645843;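 active = z-score of at least 1.8 in each of two replicates, scored against plate mean and spread of sample wells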;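 note: positive z means more ATP and so rescue of galactose-driven cybrid death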); conditions: complex I mutant cybrid cells, 72 h, stronger effect = higher value
[14] = P. berghei load reduction in hepatocytes – cell-based, HepG2, luciferase luminescence, HepG2 viability, primary screen (AID 624349; in the data active = parasite load remaining mostly below about 12%, no sharp cut-off; inactive = mostly above about 10%;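 note: 100% = mean of DMSO negative control wells on the same plate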); conditions: P. berghei liver stage in HepG2, luciferase luminescence, concentration not given here; parasite load remaining: stronger effect = lower value; viability: measured here: HepG2 viability without parasites
[15] = viability loss in pontine glioma line – cell-based, SU-DIPG-XIII, MIPE4.0, CellTiter-Glo, qHTS, dose response (AID 1347061; cut-off not given, nearly all actives have AC50 up to about 37 µM;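 note: cells exposed to compound for 48 hours before readout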); conditions: CellTiter-Glo ATP luminescence
[16] = MELAS cybrid and Rieske KO viability enhancers – cell-based, MELAS cybrids, Rieske KO mouse fibroblasts, CellTiter-Glo, primary screen (AID 1508586;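 active = mean z-score across replicates of 1.96 or higher in either the MELAS or the Rieske mutant cell line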;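 note: z relative to plate mean and SD of compound and empty wells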); conditions: low glucose
[17] = viability loss in pontine glioma line – cell-based, JHH-DIPG-1, MIPE4.0, CellTiter-Glo, qHTS, dose response (AID 1347062; cut-off not given, nearly all actives have AC50 up to about 27 µM;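 note: cells exposed to compound for two days before readout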); conditions: JHH-DIPG-1 viability, CellTiter-Glo ATP luminescence
[18] = target: NAD(+) hydrolase SARM1 (Homo sapiens) (UniProt Q6SZW1); assay: blocking NAD cleavage by SARM1 SAM-TIR – cell lysate, NAD-Glo luminescence (AID 1508614;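 active = compound whose remaining NAD level is above about 45 nM, limit read from the data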;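 note: higher remaining NAD means stronger inhibition of SARM1 NADase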); conditions: SAM-TIR HEK293T lysate NADase, at 1 µM, stronger effect = higher value
[19] = drug combination growth inhibition, ovarian cancer – cell-based, oncology-focused library, rucaparib conditional, profiling panel (AID 1508598); conditions: patient-derived ovarian cancer cells, CellTiter-Glo viability, 144 h, stronger effect = lower value
[20] = stronger effect = lower value, cell number ratio, induced over uninduced
[21] = measured here: relative caspase fold change +Dox/-Dox
[22] = measured here: total cells with miR-34 induction, stronger effect = lower value
[23] = measured here: total cells without miR-34 induction
[24] = MELAS cybrid survival, CellTiter-Glo 48 h, stronger effect = higher value
[25] = Rieske KO mouse fibroblast survival, CellTiter-Glo 72 h

Chain of NAD(+) hydrolase SARM1 (Homo sapiens) (Q6SZW1 whole entry, looked up): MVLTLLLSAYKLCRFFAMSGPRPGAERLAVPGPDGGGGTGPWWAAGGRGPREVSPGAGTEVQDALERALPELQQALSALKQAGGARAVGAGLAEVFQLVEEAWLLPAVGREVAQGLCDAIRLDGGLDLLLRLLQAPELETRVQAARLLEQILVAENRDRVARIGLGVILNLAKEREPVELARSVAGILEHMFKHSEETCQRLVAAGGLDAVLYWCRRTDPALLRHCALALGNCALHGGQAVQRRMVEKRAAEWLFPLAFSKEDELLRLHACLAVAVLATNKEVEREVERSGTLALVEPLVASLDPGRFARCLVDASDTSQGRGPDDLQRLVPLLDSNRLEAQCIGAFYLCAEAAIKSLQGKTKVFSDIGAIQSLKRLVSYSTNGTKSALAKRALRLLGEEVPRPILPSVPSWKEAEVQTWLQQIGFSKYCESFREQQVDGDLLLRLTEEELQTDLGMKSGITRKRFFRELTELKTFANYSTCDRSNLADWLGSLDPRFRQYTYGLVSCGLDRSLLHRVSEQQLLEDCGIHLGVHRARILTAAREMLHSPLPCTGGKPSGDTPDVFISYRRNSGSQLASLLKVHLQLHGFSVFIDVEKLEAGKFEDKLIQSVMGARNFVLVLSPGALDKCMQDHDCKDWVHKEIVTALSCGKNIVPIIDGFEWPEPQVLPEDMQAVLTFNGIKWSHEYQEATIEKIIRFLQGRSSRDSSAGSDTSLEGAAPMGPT

CN(C(=O)c1c(O)c2ccccc2n(C)c1=O)c1ccccc1
8780: cell count [12, 22]
0.749: fold change [12, 21]
9070: cell count [12, 23]
0.9%: nuclear beta-catenin stimulation ([1]; stimulation, at 2 µM)
inactive: nuclear beta-catenin stimulation ([1]; at 10 µM) 0.7% | insulin secretion stimulation [2] 4.4% | viability decrease [3] 2.2% | tube area decrease [4] -6.9% | GLP1 secretion stimulation [5] 0.6% | inhibition of viability [6] -2.7% | viability decrease (inhibition) [7] 1.1% | viability decrease (inhibition) [8] -45.2% | remaining activity [9] 121% | outcome [10] | outcome [11] | fold change [12, 20] 0.967 | z-score [13] -0.335

C1COC(NC(C2CC2)C2CC2)=N1
10300 and 10100 and 11000: cell count [12, 23]
-0.7%: nuclear beta-catenin stimulation ([1]; stimulation, at 2 µM)
0.9: z-score [16, 25]
inactive: parasite load remaining [14] 46.7% | nuclear beta-catenin stimulation ([1]; at 10 µM) 0.2% | insulin secretion stimulation [2] 1.6% | viability decrease [3] -1.8% | tube area decrease [4] -7.6% | GLP1 secretion stimulation [5] 1.5% | inhibition of viability [6] 5.7% | viability decrease (inhibition) [7] -4% | viability decrease (inhibition) [8] 7.9% | remaining activity [9] 98.2% | outcome [10] | outcome [15] | outcome [11] | fold change [12, 20] 0.947 and 0.935 and 0.925 | z-score [16, 24] 0.462 | z-score [13] 0.365 and -0.285 and 0.8
9720 and 9420 and 10200: cell count [12, 22]
103%: viability [14]
1.18 and 0.627 and 1.06: fold change [12, 21]

COP(=O)(OC)OC(c1ccc(Cl)cc1)P(=O)(OC)OC (stereo not drawn)
inactive: nuclear beta-catenin stimulation ([1]; at 10 µM) -1.5% | insulin secretion stimulation [2] 1.8% | viability decrease [3] -3.65% | tube area decrease [4] -20.8% | GLP1 secretion stimulation [5] 1.3% | inhibition of viability [6] -20.4% | viability decrease (inhibition) [7] -1% | viability decrease (inhibition) [8] 1.6% | remaining activity [9] 122% | fold change [12, 20] 0.979 | z-score [13] -0.085
8810: cell count [12, 22]
1.41: fold change [12, 21]
8990: cell count [12, 23]
1.2%: nuclear beta-catenin stimulation ([1]; stimulation, at 2 µM)

CC[C@]1(O)C[C@H]2CN(CCc3c([nH]c4ccccc34)[C@@](C(=O)OC)(c3cc4c(cc3OC)N(C=O)[C@H]3[C@@](O)(C(=O)OC)[C@H](OC(C)=O)[C@]5(CC)C=CCN6CC[C@]43[C@@H]65)C2)C1
1510 and 1710: cell count [12, 23]
1.85 and 0.866: fold change [12, 21]
active: nuclear beta-catenin stimulation ([1]; at 10 µM) 44% | viability decrease [3] 98.6% | tube area decrease [4] 109% | inhibition of viability [6] 67% | viability decrease (inhibition) [7] 56% | viability decrease (inhibition) [8] 59.1% | AC50 [10] 29.5 nM | AC50 [17] 5.26 nM | IC50 [11] 235 nM
inactive: parasite load remaining [14] 14.9% | insulin secretion stimulation [2] -1.1% | GLP1 secretion stimulation [5] 4.5% | remaining activity [9] 121% | fold change [12, 20] 0.912 and 1.12 | z-score [16, 24] -2.16 | remaining NAD [18] 10 nM | z-score [13] -0.515 and -1.81
1.73: z-score [16, 25]
76%: nuclear beta-catenin stimulation ([1]; stimulation, at 2 µM)
84%: viability [14]
1380 and 1910: cell count [12, 22]

CCC(CC)(CC(=O)Nc1cccc(/C=C/c2nc(C3CCC3)cs2)c1)C(=O)O
0.1%: nuclear beta-catenin stimulation ([1]; stimulation, at 2 µM)
1.27: fold change [12, 21]
inactive: nuclear beta-catenin stimulation ([1]; at 10 µM) 0% | insulin secretion stimulation [2] 1% | tube area decrease [4] 5.4% | GLP1 secretion stimulation [5] 1.7% | inhibition of viability [6] 42.9% | viability decrease (inhibition) [7] 41% | remaining activity [9] 89.3% | fold change [12, 20] 0.829
active: viability decrease [3] 96.6% | viability decrease (inhibition) [8] 70.9% | z-score [13] 2.4
7300: cell count [12, 22]
8810: cell count [12, 23]

O=C(NOCC1CC1)c1ccc(F)c(F)c1Nc1ccc(I)cc1Cl
0.574: fold change [12, 21]
active: tube area decrease [4] 104% | inhibition of viability [6] 87.4% | viability decrease (inhibition) [7] 133% | viability decrease (inhibition) [8] 92.4% | AC50 [10] 2350 nM | AC50 [15] 11800 nM | AC50 [17] 16600 nM | IC50 [11] 13200 nM | viability ([19]; at 0.00488 µM, OCI-P5x cells, without rucaparib) 97.9% | viability ([19]; at 0.313 µM, OCI-P5x cells, without rucaparib) 92.7% | viability ([19]; at 1.25 µM, OCI-P5x cells, with rucaparib 20 µM, 100% = cells with rucaparib alone) 87.2% | viability ([19]; at 1.25 µM, OCI-P5x cells, without rucaparib) 90.5% | viability ([19]; at 5 µM, OCI-C5x cells, with rucaparib 10 µM, 100% = cells with rucaparib alone) 87.6% | viability ([19]; at 5 µM, OCI-P5x cells, with rucaparib 20 µM, 100% = cells with rucaparib alone) 61% | viability ([19]; at 5 µM, OCI-P5x cells, without rucaparib) 63.3%
2940: cell count [12, 23]
3240: cell count [12, 22]
1.7%: nuclear beta-catenin stimulation ([1]; stimulation, at 2 µM)
inactive: nuclear beta-catenin stimulation ([1]; at 10 µM) 1.5% | insulin secretion stimulation [2] -0.4% | viability decrease [3] 43.3% | GLP1 secretion stimulation [5] 9.6% | fold change [12, 20] 1.1 | z-score [16, 24] -0.582 | viability ([19]; at 0.000305 µM, OCI-C5x cells, with rucaparib 10 µM, 100% = cells with rucaparib alone) 116% | viability ([19]; at 0.000305 µM, OCI-C5x cells, without rucaparib) 119% | viability ([19]; at 0.000305 µM, OCI-P5x cells, with rucaparib 20 µM, 100% = cells with rucaparib alone) 142% | viability ([19]; at 0.000305 µM, OCI-P5x cells, without rucaparib) 100% | viability ([19]; at 0.00122 µM, OCI-C5x cells, with rucaparib 10 µM, 100% = cells with rucaparib alone) 112% | viability ([19]; at 0.00122 µM, OCI-C5x cells, without rucaparib) 120% | viability ([19]; at 0.00122 µM, OCI-P5x cells, with rucaparib 20 µM, 100% = cells with rucaparib alone) 135% | viability ([19]; at 0.00122 µM, OCI-P5x cells, without rucaparib) 109% | viability ([19]; at 0.00488 µM, OCI-C5x cells, with rucaparib 10 µM, 100% = cells with rucaparib alone) 123% | viability ([19]; at 0.00488 µM, OCI-C5x cells, without rucaparib) 118% | viability ([19]; at 0.00488 µM, OCI-P5x cells, with rucaparib 20 µM, 100% = cells with rucaparib alone) 126% | viability ([19]; at 0.0195 µM, OCI-C5x cells, with rucaparib 10 µM, 100% = cells with rucaparib alone) 115% | viability ([19]; at 0.0195 µM, OCI-C5x cells, without rucaparib) 127% | viability ([19]; at 0.0195 µM, OCI-P5x cells, with rucaparib 20 µM, 100% = cells with rucaparib alone) 122% | viability ([19]; at 0.0195 µM, OCI-P5x cells, without rucaparib) 107% | viability ([19]; at 0.0781 µM, OCI-C5x cells, with rucaparib 10 µM, 100% = cells with rucaparib alone) 121% | viability ([19]; at 0.0781 µM, OCI-C5x cells, without rucaparib) 111% | viability ([19]; at 0.0781 µM, OCI-P5x cells, with rucaparib 20 µM, 100% = cells with rucaparib alone) 124% | viability ([19]; at 0.0781 µM, OCI-P5x cells, without rucaparib) 110% | viability ([19]; at 0.313 µM, OCI-C5x cells, with rucaparib 10 µM, 100% = cells with rucaparib alone) 121% | viability ([19]; at 0.313 µM, OCI-C5x cells, without rucaparib) 119% | viability ([19]; at 0.313 µM, OCI-P5x cells, with rucaparib 20 µM, 100% = cells with rucaparib alone) 106% | viability ([19]; at 1.25 µM, OCI-C5x cells, with rucaparib 10 µM, 100% = cells with rucaparib alone) 104% | viability ([19]; at 1.25 µM, OCI-C5x cells, without rucaparib) 117% | viability ([19]; at 5 µM, OCI-C5x cells, without rucaparib) 116%
0.299: z-score [16, 25]
